Our source for the growth values is PubChem BioAssay (NCI).

Holding throughout (test): NCI-60 one-dose screen, 48 h (100 = growth as untreated, 0 = no growth, -100 = all killed)
Details in all cases: 10 µM unless noted

Assay [1] deals with NCI-H226 lung.
The test system of assay [2] is NCI-H322M lung.
Assay [3] deals with HOP-62 NSCLC.
In assay [4] the test system is NCI-H460 lung.
Assay [5] relates to HOP-92 NSCLC.
Assay [6] has as its system NCI-H522 lung.
The subject of assay [7] is A549/ATCC NSCLC.
The subject of assay [8] is 786-0 renal.
Assay [9] deals with COLO 205 colon.
Assay [10] deals with DU-145 prostate.

Each structure is given as a SMILES string. This is part of a sample that, as a whole, favours compounds with a hit. Of some 83,000 tested, about 20% had one in any assay.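 The endpoint reported here, percent growth, reads 100 for growth as untreated, 0 for no net growth and -100 for all cells dead.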 A number with no mark means an inactive call. The source made the active and inactive calls. The calls were made as follows: active = growth percent below 10; inactive = the rest.

On to `O=C(CCN1C(=O)/C(=C/c2ccccc2)SC1=S)N1CCOCC1`, for which the growth in assay [1] was 104%; in [2], 87.2%; in assay [3], 114%; in assay [4], 99.3%; in [5], 94.6%; in assay [6] it was 58.3%. For the same compound, the growth in assay [7] was 101%; in assay [8], 82.6%; in assay [9], 119%; in assay [10] it was 77.3%.

In the case of `COc1ccc(/C=N/NC(=O)c2[nH]c3ccc(Br)cc3c2-c2ccccc2)o1`, the growth was 49.7% in assay [1]; 44.2% in assay [2]; 47.6% in assay [3]; 0.221% (active) in assay [4]; 33.2% in assay [5]; -54.6% (active) in [6]. Moreover, the growth is 30.4% in [7], 13.3% in assay [8], -47.8% (active) in assay [9] and 20% in assay [10].

Take `C/C(=N/NC(N)=S)c1ccc(Nc2nc(SCC(C)C)nc(-c3ccc(F)cc3)c2C#N)cc1`: the growth was -16.9% (active) in [1]; 31.4% in assay [2]; -11.1% (active) in assay [3]; -62.2% (active) in assay [4]; -39.1% (active) in assay [5]; 34.1% in assay [6]. Further, the growth was -2.25% (active) in [7], 4.53% (active) in assay [8], 16.8% in assay [9] and 18.9% in assay [10].

In the case of `CO/N=C1\CCc2c(sc(NC(=O)c3cccc(C(F)(F)F)c3)c2C(N)=O)C1`, the growth was -10.4% (active) in assay [1]; 19.9% in [2]; -0.189% (active) in assay [3]; 2.77% (active) in [4]; -12.7% (active) in [5]; 26.5% in [6]. Moreover, the growth in assay [7] was -9.56% (active); in assay [8], 1.79% (active); in [9], 72.6%; in [10], 52.9%.

For `C#Cc1nc(C2=C(C)C(O)CC2)cs1` (stereo not given), the growth is 110% in [1]; 111% in [2]; 103% in [3]; 113% in assay [4]; 115% in assay [5]; 97.2% in assay [6]. For the same compound, the growth is 100% in assay [7], -87.8% (active) in assay [8], 118% in assay [9] and 110% in [10].

For the compound `CCOC(=O)c1sc(N)c(C(=O)OCC)c1C`, the growth in assay [1] is 59.7%; in assay [2] it was 83.1%; in assay [3], 52.6%; in assay [4], 92.5%; in [5] it was -7.89% (active); in assay [6] it was 56.9%. Moreover, the growth was 65.3% in assay [7], 50.4% in [8], 68.4% in assay [9] and 66.2% in assay [10].

In the case of `COc1ccccc1/C=C/C=N/NC1=NC2C(S1)N(C)C(=O)N2C` (stereo not given), the growth in assay [1] was 55.7%; in [2] it was 51.7%; in assay [3], 35.6%; in assay [4], 11.1%; in assay [5], 9.2% (active); in assay [6], -24% (active). Besides, the growth in assay [7] was 48.3%; in assay [8] it was 44.2%; in assay [9] it was 5.69% (active); in assay [10], 24.5%.

For the compound `O=C(c1ccc(Cl)cc1)C1[C@H](c2ccc(Cl)cc2)[C@@H](c2ccccc2)NC12C(=O)Nc1ccc(Br)cc12` (stereo not given in full), the growth in assay [1] was 38.1%; in [2], 56.2%; in assay [3], 58.6%; in assay [4], 8.65% (active); in assay [5], -1.5% (active); in assay [6], 66%. The growth in [7] is 29.2%; in assay [8] it was 24.6%; in assay [9], 55.9%; in [10] it was 46.8%.

For the compound `N#Cc1nc(-c2ccccc2)oc1N1CCC(CO)C1` (stereo not given), the growth is 92.6% in [1]; 88.4% in assay [2]; 107% in assay [3]; 103% in assay [4]; 129% in assay [5]; 97.8% in assay [6]. Moreover, the growth was 95.2% in [7], 101% in [8], 116% in assay [9] and 104% in assay [10].

As for `Cc1nc(-c2cc3ccccc3oc2=O)ccc1C(=O)/C=C/c1ccccn1`, the growth is 88.7% in assay [1]; 86.3% in [2]; 103% in assay [3]; 41.1% in [4]; 80.3% in assay [5]; 58.6% in assay [6]. Moreover, the growth in assay [7] was 66.5%; in assay [8], 6.4% (active); in assay [9] it was 94.7%; in [10], 47.3%.

On to `O=c1[nH]c2ccccc2cc1CSc1ccccc1Nc1nccc(-c2ccc(C(F)(F)F)cc2)n1`, for which the growth was 56.8% in [1]; 90.5% in [2]; 78.5% in assay [3]; 40.8% in [4]; 20.5% in assay [5]; 80% in [6]. Besides, the growth in [7] was 57.6%; in [8], 45.4%; in assay [9], 104%; in [10] it was 73.4%.

Take `C=CCn1c(SCC(=O)c2ccccc2)nnc1-c1c[nH]c2ccccc12`: the growth in assay [1] is 87.8%; in assay [2], 102%; in [3], 92.5%; in [4], 107%; in [5] it was 81.3%; in assay [6], 97.8%. For the same compound, the growth is 100% in [7], 101% in assay [8], 122% in assay [9] and 109% in [10].

Turning to `O=C1NC(=C(Cl)Cl)/C(=N/S(=O)(=O)N2CCCCC2CC2(C(F)(F)F)N=N2)N1` (stereo not given), the growth in assay [1] is 89.7%; in assay [2], 97.9%; in [3], 96%; in assay [4], 84.6%; in [5] it was -51.6% (active); in assay [6], -59.3% (active). The growth was 111% in assay [7], -24.7% (active) in [8], -17.5% (active) in assay [9] and 74% in assay [10].

For the compound `N/C(=N\c1nc2c(Br)cccc2s1)C(Br)Br`, the growth is 48.9% in assay [1]; 31.8% in assay [2]; 39.8% in assay [3]; -20.4% (active) in assay [4]; -3.75% (active) in assay [5]; -75.1% (active) in assay [6]. The growth is 21.8% in assay [7], -14.3% (active) in assay [8], 1.7% (active) in assay [9] and -21.8% (active) in [10].

With `COc1cccc(COc2ccc(/C=C3/C(=O)Nc4cc(Cl)ccc43)cc2)c1`, the growth in assay [1] was 84.9%; in assay [2], 83.9%; in [3], 85.4%; in assay [4], 103%; in [5] it was 79.8%; in [6], 84%. In addition, the growth in assay [7] is 92.4%; in [8] it was 102%; in assay [9], 102%; in assay [10], 98.5%.

On to `CN1CCc2c(sc3ncnc(N/N=C/c4ccc(Cl)c(Cl)c4)c23)C1`, for which the growth in assay [1] was 56.9%; in assay [2], -3.96% (active); in assay [3], 69.7%; in assay [4], 0.478% (active); in [5], 37.4%; in assay [6], 89.9%. Moreover, the growth in assay [7] was 21.8%; in [8], -57.1% (active); in assay [9], 36.1%; in assay [10] it was 48.9%.

Regarding `COc1ccc(COc2ccc(/C=C3/C(=O)Nc4cc(Cl)ccc43)cc2)cc1`, the growth was 89.4% in assay [1]; 87.7% in assay [2]; 95.4% in assay [3]; 98.2% in assay [4]; 93.1% in assay [5]; 92% in [6]. For the same compound, the growth was 98.7% in assay [7], 110% in [8], 101% in [9] and 98.2% in [10].

With `COc1cccc(OC)c1-c1nnn(C)c1C(=S)N1CCN(c2ccc([N+](=O)[O-])cc2Cl)CC1`, the growth in assay [1] is 88.6%; in assay [2], 82.6%; in assay [3], 106%; in assay [4] it was 101%; in assay [5], 80.3%; in assay [6], 93.6%. Further, the growth in assay [7] is 92.9%; in assay [8], 92.1%; in assay [9], 107%; in assay [10], 100%.

Turning to `O=C(CSc1nccc(=O)[nH]1)Nc1ccc(-c2nc3ccccc3[nH]2)cc1`, the growth in assay [1] is 105%; in [2], 98.2%; in [3], 94.3%; in assay [4] it was 110%; in assay [5] it was 103%; in [6], 104%. Moreover, the growth in assay [7] was 110%; in [8], 101%; in assay [9], 113%; in assay [10] it was 106%.

On to `Nc1nc(N)c2c(n1)NC(c1ccc(C(F)(F)F)cc1)CC(c1ccc(Nc3nc(NCCO)nc(Nc4ccc(Cl)cc4)n3)cc1)=N2` (stereo not given), for which the growth is -40.7% (active) in assay [1]; -61% (active) in [2]; 71.7% in assay [3]; -69% (active) in [4]; -65.6% (active) in assay [5]; -80.1% (active) in assay [6]. Besides, the growth was -66.2% (active) in assay [7], -90.2% (active) in [8], 5.02% (active) in assay [9] and -93.1% (active) in assay [10].

In the case of `C#C[C@]1(O)CC[C@H]2[C@@H]3CC=C4c5sc(Nc6ccc(Cl)cn6)nc5CC[C@]4(C)[C@H]3CC[C@@]21C`, the growth in [1] is 77.1%; in [2], 82.3%; in assay [3], 34.8%; in [4] it was 28.3%; in assay [5], 59.5%; in assay [6], 67.7%. In addition, the growth is 50.3% in [7], -78.8% (active) in assay [8], 88.8% in [9] and 63.4% in [10].

For `Cn1ccnc1C(=O)/C=C/c1ccc(NC(=O)Nc2ccccc2)cc1`, the growth in [1] is 35.9%; in assay [2] it was 28.8%; in assay [3], 16.1%; in [4] it was -56.7% (active); in [5], 57.4%; in assay [6], 11.9%. Also, the growth in assay [7] was 6.79% (active); in assay [8], 5.89% (active); in assay [9] it was 11.1%; in assay [10] it was 4.23% (active).

As for `CC(C)(C)Nc1nc2c(OCCc3ccccc3)cccn2c1-c1ccccc1Cl`, the growth in [1] was -0.3% (active); in assay [2], 8.57% (active); in assay [3] it was -22.1% (active); in assay [4] it was 0.335% (active); in assay [5], -74.8% (active); in assay [6] it was -13.4% (active). Also, the growth in assay [7] was 11.6%; in assay [8], 6.01% (active); in [9], -76.6% (active); in assay [10], 21.1%.

Turning to `CN(C)CCCNc1c2ccc(Cl)cc2nc2c1oc1ccccc12`, the growth is 1.58% (active) in assay [1]; -9.39% (active) in [2]; 46.9% in assay [3]; -3.28% (active) in [4]; -1.97% (active) in assay [5]; 2.37% (active) in assay [6]. Besides, the growth was -40.4% (active) in [7], 2.06% (active) in assay [8], 1.47% (active) in [9] and 4% (active) in [10].

Take `Cn1ccnc1C(=O)/C=C/c1ccc(NC(=O)Nc2ccc(F)cc2)cc1`: the growth in assay [1] was 63.3%; in assay [2], 49.5%; in assay [3], 31%; in [4] it was 7.07% (active); in [5] it was 78.2%; in assay [6], 14.7%. The growth in assay [7] was 36.4%; in [8] it was 27.3%; in assay [9], 49.5%; in [10], 35.1%.

On to `COc1ccc(C(=O)/C=C/c2ccc(OCc3ccc(C)cc3)c(OC)c2)cc1OC`, for which the growth is 59.2% in [1]; 70.4% in [2]; 101% in [3]; 60.1% in assay [4]; 60.6% in assay [5]; 72.3% in assay [6]. The growth in assay [7] is 63.3%; in assay [8], 83.7%; in assay [9] it was 95.3%; in assay [10] it was 70.3%.

Turning to `COc1cccc(-c2nn(-c3ccccc3)cc2-c2ccnc(N3CCN(C(=O)Nc4ccc(F)cc4)CC3)c2)c1`, the growth in assay [1] is 66.7%; in [2], 79.2%; in assay [3], 102%; in assay [4], 69.5%; in assay [5], 63.1%; in assay [6], 36.2%. The growth was 55.9% in assay [7], 68.1% in [8], 64.7% in assay [9] and 67.5% in assay [10].
